Screens from PubChem.
D2 ag-1 – HTS Assay for Allosteric Agonists of the Human D2 Dopamine Receptor: Primary Screen for Agonists | D(2) dopamine receptor (Homo sapiens), P14416 | actives 0.53% (n = 340,000) | HEK293 T-REx D2 cells, calcium flux agonist mode | activation, % at 2 µM | AID 485358, 2010;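 active means activation over 3 SD above normal in the single-dose calcium agonist read, cut at about 30% in these data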; further: 0% is about no effect
Target sequence (P14416 whole entry, looked up): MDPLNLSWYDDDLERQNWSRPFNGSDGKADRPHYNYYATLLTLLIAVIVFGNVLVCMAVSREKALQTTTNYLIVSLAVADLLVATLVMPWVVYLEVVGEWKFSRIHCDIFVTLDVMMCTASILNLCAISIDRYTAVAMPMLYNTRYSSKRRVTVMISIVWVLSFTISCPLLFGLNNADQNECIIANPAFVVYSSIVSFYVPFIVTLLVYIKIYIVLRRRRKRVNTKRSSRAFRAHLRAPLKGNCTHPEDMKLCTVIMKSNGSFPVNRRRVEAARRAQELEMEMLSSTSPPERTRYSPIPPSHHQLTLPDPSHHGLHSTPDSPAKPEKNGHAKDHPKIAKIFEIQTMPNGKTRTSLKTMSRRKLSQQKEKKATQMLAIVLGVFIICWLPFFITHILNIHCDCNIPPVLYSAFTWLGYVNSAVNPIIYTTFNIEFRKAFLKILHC
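Agonism scored from kinetic calcium signal (1 read/sec, 180 s) following compound pin transfer, after a 10 s baseline. Cells: HEK293 Trex line expressing inducible D2 receptor coupled to calcium, dye-loaded after overnight culture at 30 C.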
D2 antag – HTS Assay for Allosteric Antagonists of the Human D2 Dopamine Receptor: Primary Screen for Antagonists. HEK293 TREx D2 cells, calcium flux, dopamine EC80. inhibition, % at 10 µM. actives 2% (n = 340,000). AID 485344, 2010; in the data active means inhibition above about 30%; inactive means below that, where a call was filed; further: 0% is about no effect
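Tetracycline-induced HEK293 T-REx cells expressing D2 force-coupled to calcium signalling were dye-loaded, exposed to compound for 180 s, then challenged with an EC80 of dopamine; calcium flux was followed kinetically for a further 180 s.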
D2 PAM-1 – Beta-Arrestin HTS for Positive Allosteric Modulators of the Human D2 Dopamine Receptor: Potentiators; D(2) dopamine receptor (Homo sapiens), P14416; DiscoveRx D2 beta-arrestin cells, luminescence, 90 min; 100% = 57 uM dopamine signal; potentiation, % (no concentration beside the values); actives 0.23% (n = 360,000); in the data active means potentiation above about 50%; inconclusive means mostly about 30% to 49%
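D2 cells co-treated with compound plus 50 nM dopamine (EC20) for 90 min at 37 deg C to detect potentiation. Beta-arrestin recruitment was read as enzyme-fragment luminescence after 1 h at ambient temperature. Full response was set by 57 uM dopamine.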
D2 ag-2 – Beta-Arrestin HTS for Positive Allosteric Modulators of the Human D2 Dopamine Receptor: Agonists; D(2) dopamine receptor (Homo sapiens), P14416; activation, % (no concentration beside the values); DiscoveRx PathHunter D2 beta-arrestin, luminescence, 90 min; 100% = 57 uM dopamine signal; actives 0.084% (n = 360,000); in the data active means activation above about 40%; inconclusive means between about 15% and that limit
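Agonist mode: compounds alone added to overnight-plated D2 PathHunter cells for 90 min at 37 C, with 57 uM final dopamine (EC100) defining full response. Beta-arrestin recruitment detected by chemiluminescent reagent, read after 1 h at ambient temperature.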
LDHA inh – qHTS assay for inhibitors of human lactate dehydrogenase; L-lactate dehydrogenase A chain (Homo sapiens), P00338; purified LDHA, NADH/diaphorase-resazurin fluorescence; hits give low values; activity change, % (values are at about 110 or 230 µM); actives 0.15% (n = 480,000); AID 1347041, 2019; in the data active means activity change below about -30%; inconclusive means mostly about -25% to -30%;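 further: plate controls were DMSO wells for no effect and wells without enzyme for full effect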
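Human LDH5 at 2 nM final in Tris HCl pH 7.4 with 0.06 mM NADH and 0.2 mM pyruvate, reacted 5 minutes at room temperature. Remaining NADH coupled via diaphorase/resazurin; resorufin fluorescence read at 0 and 20 minutes, normalized to enzyme-free and DMSO wells.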
D2 PAM-2 – HTS Assay for Positive Allosteric Modulators of the Human D2 Dopamine Receptor: Primary Screen for Potentiators; HEK293 T-REx D2, calcium flux, EC20 dopamine potentiation; D(2) dopamine receptor (Homo sapiens), P14416; potentiation, % at 10 µM; AID 485347, 2010; actives 0.34% (n = 340,000);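 active means potentiation over 3 SD above the plate norm, cut at about 30% in these data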; further: 0% is about no effect
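Potentiation of an EC20 dopamine calcium response is measured in a force-coupled, tetracycline-inducible Hek293 Trex D2 line. Compound-only kinetic reads over 180 s flag agonists before dopamine addition.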
* = called active by the depositor; ? = inconclusive; . = no result shown. The list is not random: actives were taken first. Their share in the collection is about 2.1%.

SMILES | D2 ag-1 | D2 antag | D2 PAM-1 | D2 ag-2 | LDHA inh | D2 PAM-2
Cc1ccc(C(=O)Nc2ccccn2)cc1S(=O)(=O)N1CCOCC1 | 0 | 35* | -12 | 2 | -4 | 0
CCCCN=C(C)C1=C(O)CSC1=O | 0 | -2 | -1 | 0 | -7 | 5
COc1ccc(CC(=O)OCC(=O)c2ccc3c(c2)OCCCO3)cc1 | . | . | . | . | -30* | .
Cc1ccc(NC(=O)c2ccc([N+](=O)[O-])o2)c(C)c1 | 0 | 33* | 5 | ? | 3 | -5
CCCN1C(=O)c2ccccc2NC1c1ccc(OC)c(COc2ccc([N+](=O)[O-])c(C)c2)c1 (stereo not given) | . | . | . | . | -59* | .
COC(=O)c1cccc(NC(=O)CCc2cc(OC)c(OC)c(OC)c2)c1 | -1 | -7 | 7 | -1 | 1 | 0
Cc1ccc(-c2noc(CNc3ccc(Cl)c(Cl)c3)n2)cc1 | . | . | . | . | 0 | .
CC(=O)N1CCN(c2ccc([N+](=O)[O-])cc2)CC1 | 0 | -4 | -6 | -1 | -6 | 4
Cc1cc(C)nc(/N=C(\N)Nc2ccc(S(=O)(=O)O)cc2)n1 | 2 | -9 | 6 | 2 | -7 | -1
O=C(Nc1ccc(F)cc1)C1(S(=O)(=O)c2ccc(Cl)cc2)CC1 | -1 | 37* | 1 | 0 | 2 | -5
COc1ccc(CCNC(=O)c2cc3sc(Cl)cc3n2C)cc1OC | -1 | 63* | -3 | -1 | 1 | -7
O=S(=O)(c1ccccc1)N1N=C(c2ccccc2)CC1c1ccccc1 (stereo not given) | 0 | 5 | 0 | -3 | -14 | 12
CC(C)OC(=O)c1cccnc1N1CCN(c2ccc(F)cc2)CC1 | -2 | 33* | -10 | -3 | 0 | 2
CCN1CCN(CC(=O)Nc2ccc(Cl)c(S(=O)(=O)N(C)C)c2)CC1 | -1 | 5 | -18 | -4 | -22 | 1
O=C(NCCCN1CCCC1=O)c1cccc(S(=O)(=O)Nc2ccccc2Cl)c1 | 0 | -24 | -5 | -4 | -6 | -6
NC(=O)C1Cc2ccccc2CN1 (stereo not given) | . | . | . | . | -7 | .
Cc1ccccc1-c1nc(C#N)c(N2CCC(C)CC2)o1 | 0 | 31* | -1 | -2 | 2 | 1
Cc1ccc(-c2ccc(/C=C(\C#N)C(N)=S)n2C)cc1 | 1 | -8 | -16 | -8 | -6 | -1
O=C(NCCCN1CCCCC1)c1ccc2c(c1)NC(=O)C(N1CCCCC1)S2 (stereo not given) | 0 | 47* | -48 | -6 | -9 | -21
CC(Sc1ccc(Br)cn1)C(=O)Nc1cccc(Br)c1 (stereo not given) | . | . | . | . | -1 | .
Cc1ccc(C2CCCN2Cc2nc(-c3cccs3)no2)cc1 (stereo not given) | . | . | . | . | 4 | .
CC(C)Sc1nnc(-c2ccc(S(=O)(=O)N3CCOCC3)cc2)n1C | 0 | 35* | 2 | -4 | -8 | -2
Cc1cc(C)c(OCCCCN2CCC(C)CC2)c(Br)c1 | 0 | 20 | -15 | -2 | -9 | -19
O=C(N/N=C/c1cc2c(cc1Br)OCO2)c1cc2ccccc2o1 | -1 | 80* | -54 | -3 | -9 | -25
O=C(Cc1ccccc1)Nn1c(O)c(/C=C2\C=Nc3ccccc32)sc1=S | 34* | -13 | -13 | -2 | -9 | -3
SMILES | D2 ag-1 | D2 antag | D2 PAM-1 | D2 ag-2 | LDHA inh | D2 PAM-2
CN(CCOc1ccccc1)CCOc1ccccc1 | -1 | 37* | -14 | -1 | -6 | -47
COc1cc2c(cc1OC)CN(C(=O)CSc1ccc(F)cc1)CC2 | 0 | 61* | 6 | -1 | -4 | -15
COc1ccccc1C(=O)NCC(=O)N1CC=C(c2ccccc2)CC1 | -1 | 30* | -13 | 2 | -7 | -6
Cc1ccnc2c1ccc1cccnc12 | 0 | 0 | -9 | 3 | 25 | -3
COC(=O)Nc1ccc(C)cc1NC(=O)OC | 1 | -9 | 13 | -2 | 1 | -5
Cc1ccc(-c2nc(=Nc3ccccc3)sn2-c2ccccc2)cc1 | . | . | . | . | 3 | .
COC(=O)[C@H]1[C@H]2C[C@H]3c4[nH]c5ccccc5c4CCN3C[C@H]2CC[C@@H]1O | -1 | 87* | -23 | 4 | -1 | -23
CCC(C)(C)c1ccc(O)c(-c2csc(N)n2)c1 | . | . | . | . | -3 | .
CC(Oc1ccc2ccc(=O)oc2c1)C(=O)Nc1ccc(C(N)=O)cc1 (stereo not given) | . | . | . | . | 1 | .
Cc1cc(C)n(Cc2ccc(C(=O)N/N=C/c3ccc(-c4ccc([N+](=O)[O-])cc4)o3)o2)n1 | 2 | -11 | 9 | 9 | -65* | -2
C=CCN(C(=O)c1csnn1)C(C(=O)NCc1ccc(F)cc1)c1ccc(F)cc1 (stereo not given) | -1 | -6 | -10 | -2 | -5 | -2
Cc1[nH]c2ccccc2c1C(c1ccc(Br)o1)c1c(C)[nH]c2ccccc12 | . | . | . | . | 18 | .
CCOC(=O)c1ccc(NC(=O)N2CCCCC2)cc1 | 1 | 7 | -1 | -2 | -6 | 0
N#C/C(=C\c1c[nH]c2ccccc12)c1ccccc1 | . | . | . | . | 7 | .
COc1cc(/C=N/Nc2ccc3ccccc3c2)ccc1OC(=O)c1ccco1 | -1 | 17 | 51* | 8 | 23 | -5
Cc1cc(=O)n2[nH]c(CN(C(=O)c3ccc(F)cc3)c3ccc(Cl)cc3)nc2n1 | . | . | . | . | -4 | .
CCN1CCc2c(sc(NC(=O)c3ccc(S(=O)(=O)N(C)c4ccccc4)cc3)c2C(=O)NC)C1 | 38* | 1 | -2 | -7 | 1 | 1
Cn1c(=O)oc2cc(S(=O)(=O)N3CCC4(CC3)OCCO4)ccc21 | 2 | 4 | 2 | 0 | -10 | -1
COc1ccccc1C1CCN(C(=O)c2ccccc2)CC1 | -1 | 5 | 3 | -6 | -3 | 9
